Sampled rows, rich in hits. Any-hit rate of the full collection: about 6.8%.
KB-V1 MDR tox: kills drug-selected multidrug resistant KB-V1 cells; KB-V1 MDR cells viability, CellTiter-Glo, 72 h; Potency, µM (doses to about 46.1 µM), hits mostly cytotoxic; actives 3.4% (n = 400,000); further: nearly all actives have a fitted effect of over 60% in size
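Cytotoxicity via CellTiter-Glo luminescence after 72 h compound exposure at 37 degrees C. Cells: drug-selected KB-V1 line, DMEM phenol-red free plus 10% FBS. Compounds tested at multiple concentrations; normalized data fitted to concentration-effect curves.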
PINK1 expr mod: modulators of PINK1 expression; AID 624263; actives 0.2% (n = 410,000); Potency, µM (doses to about 76.6 µM), usual class: activators; PINK1 immunofluorescence, high-content cytometry, 24 h; active means well fitted activation curve with a large enough effect; inconclusive means small, poorly fitted or top-dose-only effect; cell line not stated here; further: nearly all actives have a fitted effect of over 65% in size
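PINK1 protein level read as immunofluorescence by microplate cytometer in a fixed, stained stable cell line after 24 h exposure to five compound concentrations, with CCCP as control.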
SW480 rerep: induces DNA re-replication in SW480 colon adenocarcinoma cells; SW480 DNA re-replication, Hoechst DNA content imaging, 48 h; Potency, µM (top dose mostly 46.1 µM), actives largely listed as activators; actives 1.8% (n = 340,000); AID 624297; further: nearly all actives have a fitted effect of over 55% in size
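First, 250 cells per well were seeded. Next, compound or vehicle (23 nL) was pinned in, plates sat 48 hr at 37 C. Finally Hoechst was added for 40 min before fluorescence scanning.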
MCF10A rerep: inducers of DNA re-replication in MCF 10A breast cells; MCF 10A DNA re-replication, Hoechst nuclear intensity, 48 h; Potency, µM (top dose mostly 46.1 µM), most hits filed as activators; actives 2.9% (n = 350,000); AID 624296; further: nearly all actives have a fitted effect of over 50% in size
KB-3-1 tox: KB-3-1 parental cell cytotoxicity | Potency, µM (titrated, usually from 46.1 µM), usual class: cytotoxic | KB-3-1 viability, CellTiter-Glo ATP luminescence, 72 h | actives 1.4% (n = 400,000) | AID 1347075; further: nearly all actives have a fitted effect of over 60% in size
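KB-3-1 cells, DMEM (no phenol red) + 10% FBS; compound by pin transfer, 72 h, 37 °C. Readout: CellTiter-Glo luminescence after 10 min. Data normalized, curve-fitted.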
TSG101-PTAP inh: blocks PTAP/TSG101 interaction to inhibit HIV-1 budding | AID 493005 | 340,000 tested, under 10 active | Q99816 | Potency, µM (doses to about 115 µM), hits mostly inhibitors | Fluorescence polarization, FITC-PTAP peptide / Tsg101 binding; active means well fitted inhibition curve with a large enough effect in the main read-out, with a control signal flat, not every such curve was filed as active; inconclusive means small, poorly fitted or top-dose-only effect, or effect the other way, or a change in a side signal; inactive means no such curve, though single readings can be large or run the other way
Target sequence (Q99816 whole entry, looked up): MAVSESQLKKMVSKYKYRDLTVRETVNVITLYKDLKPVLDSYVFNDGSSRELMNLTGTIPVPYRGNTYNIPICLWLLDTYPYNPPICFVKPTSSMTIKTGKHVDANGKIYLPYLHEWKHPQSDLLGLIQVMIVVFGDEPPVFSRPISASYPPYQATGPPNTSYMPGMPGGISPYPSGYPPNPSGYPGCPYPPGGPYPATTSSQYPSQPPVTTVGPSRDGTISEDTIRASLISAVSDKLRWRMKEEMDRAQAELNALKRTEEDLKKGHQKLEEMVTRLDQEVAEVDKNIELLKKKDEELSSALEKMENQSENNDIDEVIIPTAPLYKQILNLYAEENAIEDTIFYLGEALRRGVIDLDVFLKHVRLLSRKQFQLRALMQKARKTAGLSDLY
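Steps: Tsg101 binding domain dispensed (10 uM final), compounds pinned in DMSO, FITC-labeled PTAP-motif peptide added (50 nM final); after 20 min binding at room temperature, polarization measured.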
A number is an active result; - = inactive; ? = inconclusive; . = not tested or not shown; ! = a repeat was not active; [ ] = remark or other dose. Unless noted, the call rests on the fitted dose curve; in most records, active means well fitted curve in the direction sought with a large enough effect; inconclusive means small, poorly fitted or top-dose-only effect, or another doubt; inactive means no such curve, though single readings can be large; an effect the other way counts as inactive or inconclusive.

SMILES	KB-V1 MDR tox	PINK1 expr mod	SW480 rerep	MCF10A rerep	KB-3-1 tox	TSG101-PTAP inh
CCCOC(=O)c1ccc(-n2nnnc2SCC(=O)N2CCCCC2)cc1	-	-	-	-[0.0737 µM]	-	-
COCCn1c(C)cc(/C=C2/SC(=O)N(C(C)C(=O)OC)C2=O)c1C (stereo not drawn)	-	-	-	-	-	-
CCOC(=O)C1CCCCN1C(=O)c1cnn(-c2nccc(-c3cc(C)sc3C)n2)c1C1CC1 (stereo not drawn)	.	-	.	.	.	.
Cc1ccc(-n2ncc(C(=O)NCCN3CCc4ccccc4C3)c2C2CCNCC2)cc1C	?	-	.	.	-	.
COc1ccc(Cl)cc1C1CC(=O)Nc2cc3c(cc21)OCCO3 (stereo not drawn)	.	-	.	.	.	.
COc1ccc(CNC(=O)c2sc(=O)n(Cc3ccc(-c4ccccc4)cc3)c2C)cc1OC	9.2µM	-	.	.	?	.
C[C@]12CCC(=O)CC1CCC1C2CC[C@@]2(C)C1CC[C@@]21CCO1 (stereo partly drawn)	?	-	-	?	-	-
CC(=O)c1cccc(NC(=O)C(Sc2ncnc3ccccc23)c2ccccc2)c1 (stereo not drawn)	-	-	-	-	-	-
COc1ccc(OC)c2sc(N3CCN(C(=O)c4ccc5c(c4)CCCC5)CC3)nc12	-	-	.	.	-	.
CN(C)CCCn1c(=S)[nH]c2ccccc2c1=O	-	-	-	-	-	-
Cc1ccc(C(=O)c2sc3c(c2N)c(=O)[nH]c(=O)n3CCc2ccccc2)cc1	?	?	?	9.2µM	-	-
Cc1occc1C(=O)N/N=C/C=C/c1ccc(N(C)C)cc1	-	-	0.012µM	?	-	-
COc1cc(NC(=O)c2cc(-c3cccnc3)nc3ccc(Br)cc23)cc(OC)c1	-	-	-	16.4µM	?	-
O=C(O)CN1C(=O)/C(=C\c2cc(Br)ccc2OCc2ccccc2Cl)SC1=S	-	-	-	?	-	-
Cc1cnc(NC(=O)CC(C)c2ccccc2)s1 (stereo not drawn)	?	-	5.8µM	10.3µM	20.6µM	-
COc1cc(/C=N/NC(=O)CC23CC4CC(CC(C4)C2)C3)cc(Br)c1OCC(=O)N(C)C	-	-	-	18µM	-	-
Cc1cc(C)n(CCc2nc(-c3ccc(C)o3)cs2)n1	-	-	-	-	-	-
O=C(CN(Cc1ccccc1)S(=O)(=O)c1ccc2c(c1)OCCO2)N/N=C/c1cccc(Br)c1	18µM	-	-	-	-	-
COc1ccc(NC2=NC(=S)N(c3ccccc3C)C23CCCCC3)cc1	-	-	-	-	-	-
Cc1cnc(SCc2ccccn2)nc1C1CCCN(C(=O)c2scc3c2CCCC3)C1 (stereo not drawn)	.	-	.	.	.	.
COc1cccc(CNC(=O)Cn2nc(C)n3c(cc4cc(C)ccc43)c2=O)c1OC	.	-	.	.	.	.
CCc1ccc(-c2cn3c(n2)sc2cc(C(=O)NCCc4ccc(OC)cc4OC)ccc23)cc1	.	-	.	.	.	.
O=C(O)c1cccc(N2C(=O)c3cccc4c(Cl)ccc(c34)C2=O)c1	-	-	?	21µM	-	-
CC(Oc1ccc2oc3ccccc3c2c1)C(=O)NC12CC3CC(CC(C3)C1)C2 (stereo not drawn)	-	?	?	16.4µM	-	-
Cc1cc(C)cc(NC2=CC(=O)CC(c3ccco3)C2)c1 (stereo not drawn)	16µM	-	-	-	-	-
Cc1ccc(OCc2ccc(-c3nc(C#N)c(NCc4cccnc4)o3)o2)cc1	?	-	.	.	?	.
CCOc1c(Cl)cc(Cl)cc1CNCCSc1nnnn1C	-	-	.	.	-	.
O=Cc1cc2ccccc2nc1SCc1ccc(Cl)c(Cl)c1	5.8µM	?	?	?	4.61µM	-
Oc1ccc(Cl)cc1C1=NNC(c2cccs2)C1 (stereo not drawn)	?	-	?	-	?	-
COC(=O)c1cc(Cl)c(NC(=O)/C=C/c2ccc(Cl)cc2Cl)cc1OC	-	14µM!	-	2.1µM	-	-

Screening data as filed in PubChem.
